# Inconclusive results are not listed. The source made the active and inactive calls. Rule for the calls: active = hit-call score of the fitted dose curve at least 0.9, where 1 is the maximum; inconclusive = response in the unintended direction; inactive = score below 0.9.
# Test: CCTE_Harrill_HTTr_CellCount_MCF7: CCTE's Cell Proliferation Assessment for the High-Throughput Transcriptomics (HTTr) Platform, Harrill Lab (AID 2284012);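 note: cells exposed to compound for six hours; intended direction is loss of nuclei count meaning fewer cells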
# Text: This is a cell-based assay that evaluates cell viability and cell growth using high content imaging to count the number of Hoechst-labeled nuclei that are present in an assay well in 384-well format.This is a cell-based assay that evaluates cell viability and cell growth in MCF-7 cells. This was part of a full screening experiment. High content imaging is used to count the number of Hoechst-labeled nuclei that are present in an assay well in 384-well format.The assay component endpoint CCTE_Harrill_HTTr_CellCount_MCF7 was analyzed with bidirectional fitting relation to DMSO as the negative control and baseline of activity. Using a type of viability reporter, loss-of-signal activity can be used to understand changes in cell count. To generalize the intended target to other relatable targets, this assay endpoint is annotated to cell cycle, where the subfamily is cell count.
# Chemicals were tested in MCF7 cells in an eight point dilution series with a six hour exposure duration.
row,SMILES,outcome
1,Cn1c(-c2ccccc2)cc(-c2ccccc2)[n+]1C,inactive
2,Clc1cccc(C(Cl)(Cl)Cl)n1,inactive
3,COC(=O)NC(=S)Nc1ccccc1NC(=S)NC(=O)OC,inactive
4,Nc1c(Cl)c(Cl)nc(C(=O)O)c1Cl,inactive
5,CC1(C)C(C=C(Cl)Cl)C1C(=O)OC(C#N)c1cccc(Oc2ccccc2)c1 (centres undefined),inactive
6,COC(=O)c1c(C(F)F)nc(C(F)(F)F)c(C2=NCCS2)c1CC(C)C,inactive
7,O=C(Nc1ccccc1-c1ccc(Cl)cc1)c1cccnc1Cl,inactive
8,CS(=O)(=O)c1cc(C(F)(F)F)ccc1C(=O)c1cnoc1C1CC1,inactive
9,COP(=S)(OC)SCn1nnc2ccccc2c1=O,inactive
10,CCCCOCN(C(=O)CCl)c1c(CC)cccc1CC,inactive
11,O=C1C2CC=CCC2C(=O)N1SC(Cl)(Cl)Cl (centres undefined),inactive
12,CC1(C)C(C(=O)OC(C#N)c2cccc(Oc3ccccc3)c2)C1(C)C (centres undefined),inactive
13,Nc1c(Cl)c(F)nc(OCC(=O)O)c1Cl,inactive
14,CS(=O)(=O)c1ccc(C(=O)C2C(=O)CCCC2=O)c([N+](=O)[O-])c1,inactive
15,COC(=O)N(C(=O)N1CO[C@@]2(C(=O)OC)Cc3cc(Cl)ccc3C2=N1)c1ccc(OC(F)(F)F)cc1,inactive
16,CCCCC(O)(Cn1cncn1)c1ccc(Cl)cc1Cl (centres undefined),inactive
17,CC(C)(C)C(=O)C(Oc1ccc(Cl)cc1)n1cncn1 (centres undefined),inactive
18,CC(C)N1C(=O)c2ccccc2NS1(=O)=O,inactive
19,CCN(CC)c1nc(C)cc(OP(=S)(OC)OC)n1,inactive
20,CCC(C)n1c(=O)[nH]c(C)c(Br)c1=O (centres undefined),inactive

row,SMILES,outcome
1,CN/C(=N\[N+](=O)[O-])NCc1cnc(Cl)s1,inactive
2,OC(c1ccc(Cl)cc1)(c1ccc(Cl)cc1)C(Cl)(Cl)Cl,inactive
3,CCNC(=O)NC(=O)C(C#N)=NOC,inactive
4,CCOP(=S)(OCC)Oc1nc(Cl)n(C(C)C)n1,inactive
5,COP(=S)(OC)Oc1ccc([N+](=O)[O-])c(C)c1,inactive
6,Cc1cnc(C2=NC(C)(C(C)C)C(=O)N2)c(C(=O)O)c1 (centres undefined),inactive
7,CC(C)N1C(=O)N(c2ccccc2)CSC1=NC(C)(C)C,inactive
8,Cc1ccc(N=CN(C)C=Nc2ccc(C)cc2C)c(C)c1,inactive
9,COC(=O)NS(=O)(=O)c1ccc(N)cc1,inactive
10,Cc1c(COC(=O)[C@@H]2[C@H](/C=C(\Cl)C(F)(F)F)C2(C)C)cccc1-c1ccccc1,inactive
11,CC(C)Oc1cccc(NC(=O)c2ccccc2C(F)(F)F)c1,inactive
12,Clc1nc(Cl)nc(Nc2ccccc2Cl)n1,inactive
13,CCOc1nc(C(Cl)(Cl)Cl)ns1,inactive
14,CCCN(CC)CC1COC2(CCC(C(C)(C)C)CC2)O1 (centres undefined),inactive
15,CCCCC(C#N)(Cn1cncn1)c1ccc(Cl)cc1 (centres undefined),inactive
16,CCNP(=S)(OC)O/C(C)=C/C(=O)OC(C)C (centres undefined),inactive
17,CO/N=C(/C1=NOCCO1)c1ccccc1Oc1ncnc(Oc2ccccc2Cl)c1F,inactive
18,CCOP(=O)(OCC)Oc1nc(Cl)c(Cl)cc1Cl,inactive
19,C=CCOC(=O)C(C)(C)OC(=O)c1cc(-n2c(=O)cc(C(F)(F)F)n(C)c2=O)ccc1Cl,inactive

# — PubChem BioAssay (EPA / NIEHS)
